# Experimental data reported in ChEMBL document CHEMBL1961873, “Compounds: GSK PKIS; Assays: Nanosyn kinase panel” (2012).
# Columns and labels:
# [1] = biological target: T1, Serine/threonine-protein kinase D2 (Homo sapiens) (UniProt Q9BZL6); settings: at 1 µM;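 also: mean value of PRKD2 inhibition, from the GSK PKIS screening panel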
# T1 sequence (whole entry): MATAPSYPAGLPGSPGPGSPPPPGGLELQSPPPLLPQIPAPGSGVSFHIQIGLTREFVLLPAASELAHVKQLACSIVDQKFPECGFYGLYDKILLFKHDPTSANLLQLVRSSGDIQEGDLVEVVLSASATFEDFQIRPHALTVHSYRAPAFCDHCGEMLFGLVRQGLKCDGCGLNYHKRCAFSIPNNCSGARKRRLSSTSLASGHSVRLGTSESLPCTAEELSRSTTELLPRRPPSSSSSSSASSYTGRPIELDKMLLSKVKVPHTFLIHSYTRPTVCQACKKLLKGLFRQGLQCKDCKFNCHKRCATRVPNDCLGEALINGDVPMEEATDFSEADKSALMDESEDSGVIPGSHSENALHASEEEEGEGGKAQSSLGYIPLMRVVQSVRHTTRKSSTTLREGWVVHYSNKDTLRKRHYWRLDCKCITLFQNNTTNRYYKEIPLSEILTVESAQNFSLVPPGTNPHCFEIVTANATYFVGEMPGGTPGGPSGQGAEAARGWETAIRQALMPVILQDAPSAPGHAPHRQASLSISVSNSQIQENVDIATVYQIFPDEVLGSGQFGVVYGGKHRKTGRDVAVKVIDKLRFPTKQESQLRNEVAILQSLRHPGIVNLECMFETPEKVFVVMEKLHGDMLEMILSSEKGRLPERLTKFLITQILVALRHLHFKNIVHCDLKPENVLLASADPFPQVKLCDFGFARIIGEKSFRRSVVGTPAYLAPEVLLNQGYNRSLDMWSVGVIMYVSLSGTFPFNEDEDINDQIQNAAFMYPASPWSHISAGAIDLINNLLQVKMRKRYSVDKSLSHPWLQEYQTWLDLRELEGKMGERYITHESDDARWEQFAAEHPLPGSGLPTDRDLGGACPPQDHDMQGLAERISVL
# [2] = biological target: T2, Serine/threonine-protein kinase D3 (Homo sapiens) (UniProt O94806); settings: at 0.1 µM
# T2 sequence (whole entry): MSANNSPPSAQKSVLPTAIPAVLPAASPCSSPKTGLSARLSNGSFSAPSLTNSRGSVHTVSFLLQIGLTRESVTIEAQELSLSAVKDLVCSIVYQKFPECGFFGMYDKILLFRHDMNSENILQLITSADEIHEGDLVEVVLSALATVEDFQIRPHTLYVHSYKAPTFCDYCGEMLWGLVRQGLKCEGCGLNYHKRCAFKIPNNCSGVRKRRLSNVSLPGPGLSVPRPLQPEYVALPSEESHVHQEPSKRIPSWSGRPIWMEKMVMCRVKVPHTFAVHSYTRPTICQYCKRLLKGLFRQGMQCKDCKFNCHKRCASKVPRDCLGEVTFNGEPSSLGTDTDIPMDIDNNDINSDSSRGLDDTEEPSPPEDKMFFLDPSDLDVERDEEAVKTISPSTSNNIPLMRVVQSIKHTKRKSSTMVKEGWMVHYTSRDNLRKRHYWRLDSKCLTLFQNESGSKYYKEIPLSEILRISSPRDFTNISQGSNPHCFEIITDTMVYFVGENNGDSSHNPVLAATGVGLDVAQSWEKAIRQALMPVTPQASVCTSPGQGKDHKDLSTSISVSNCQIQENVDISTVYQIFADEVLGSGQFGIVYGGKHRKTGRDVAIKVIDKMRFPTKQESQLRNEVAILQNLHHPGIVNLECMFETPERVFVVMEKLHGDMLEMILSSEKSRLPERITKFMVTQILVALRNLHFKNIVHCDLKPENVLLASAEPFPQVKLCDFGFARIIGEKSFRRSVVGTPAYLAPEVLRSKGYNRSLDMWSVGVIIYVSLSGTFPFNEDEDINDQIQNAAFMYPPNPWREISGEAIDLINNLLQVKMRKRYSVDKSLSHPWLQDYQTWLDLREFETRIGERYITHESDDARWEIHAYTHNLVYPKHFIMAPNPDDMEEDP
# [3] = biological target: T2, Serine/threonine-protein kinase D3 (Homo sapiens); settings: at 1 µM
# [4] = biological target: T3, cGMP-dependent protein kinase 1 (Homo sapiens) (UniProt Q13976); settings: at 0.1 µM
# T3 sequence (whole entry): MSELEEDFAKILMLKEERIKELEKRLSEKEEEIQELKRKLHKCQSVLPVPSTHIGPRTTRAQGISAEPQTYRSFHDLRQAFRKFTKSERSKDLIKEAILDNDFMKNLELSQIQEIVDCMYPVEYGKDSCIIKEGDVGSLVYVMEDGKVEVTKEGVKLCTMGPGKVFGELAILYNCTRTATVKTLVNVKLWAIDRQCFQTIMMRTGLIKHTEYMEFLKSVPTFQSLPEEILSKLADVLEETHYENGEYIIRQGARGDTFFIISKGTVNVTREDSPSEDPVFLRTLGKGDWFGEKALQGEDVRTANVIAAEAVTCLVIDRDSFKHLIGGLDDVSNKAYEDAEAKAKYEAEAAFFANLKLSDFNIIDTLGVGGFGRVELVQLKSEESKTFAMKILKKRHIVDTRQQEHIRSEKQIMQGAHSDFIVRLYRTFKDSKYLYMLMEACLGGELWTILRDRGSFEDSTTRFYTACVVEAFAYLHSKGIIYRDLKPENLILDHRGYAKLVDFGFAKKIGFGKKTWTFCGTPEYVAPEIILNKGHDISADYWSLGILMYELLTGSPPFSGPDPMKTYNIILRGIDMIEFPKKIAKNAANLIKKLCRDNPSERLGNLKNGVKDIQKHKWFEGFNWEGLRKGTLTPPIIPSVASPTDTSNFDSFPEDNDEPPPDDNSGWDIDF
# [5] = biological target: T3, cGMP-dependent protein kinase 1 (Homo sapiens); settings: at 1 µM
# [6] = biological target: T4, cGMP-dependent protein kinase 2 (Homo sapiens) (UniProt Q13237); settings: at 0.1 µM
# T4 sequence (whole entry): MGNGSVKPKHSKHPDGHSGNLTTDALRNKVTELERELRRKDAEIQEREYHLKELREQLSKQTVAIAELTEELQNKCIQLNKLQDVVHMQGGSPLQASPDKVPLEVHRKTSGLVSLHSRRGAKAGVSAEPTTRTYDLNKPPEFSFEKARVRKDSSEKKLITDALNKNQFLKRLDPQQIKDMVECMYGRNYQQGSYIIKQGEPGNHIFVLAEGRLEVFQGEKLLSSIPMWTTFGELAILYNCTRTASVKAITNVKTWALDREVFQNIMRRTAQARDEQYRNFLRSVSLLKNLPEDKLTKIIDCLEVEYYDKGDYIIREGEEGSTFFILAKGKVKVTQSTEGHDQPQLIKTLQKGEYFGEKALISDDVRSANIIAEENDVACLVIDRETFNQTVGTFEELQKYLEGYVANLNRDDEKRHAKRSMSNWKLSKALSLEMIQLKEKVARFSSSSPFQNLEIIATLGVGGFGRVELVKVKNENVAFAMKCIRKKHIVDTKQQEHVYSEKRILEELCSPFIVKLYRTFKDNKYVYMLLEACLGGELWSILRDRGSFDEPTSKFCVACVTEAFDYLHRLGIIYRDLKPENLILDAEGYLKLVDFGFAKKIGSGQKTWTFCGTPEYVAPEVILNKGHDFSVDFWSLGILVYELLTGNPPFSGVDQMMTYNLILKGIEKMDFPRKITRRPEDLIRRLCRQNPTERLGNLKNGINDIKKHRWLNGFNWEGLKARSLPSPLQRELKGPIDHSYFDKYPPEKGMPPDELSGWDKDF
# [7] = biological target: T4, cGMP-dependent protein kinase 2 (Homo sapiens); settings: at 1 µM
# [8] = biological target: T5, cAMP-dependent protein kinase catalytic subunit PRKX (Homo sapiens) (UniProt P51817); settings: at 0.1 µM
# T5 sequence (whole entry): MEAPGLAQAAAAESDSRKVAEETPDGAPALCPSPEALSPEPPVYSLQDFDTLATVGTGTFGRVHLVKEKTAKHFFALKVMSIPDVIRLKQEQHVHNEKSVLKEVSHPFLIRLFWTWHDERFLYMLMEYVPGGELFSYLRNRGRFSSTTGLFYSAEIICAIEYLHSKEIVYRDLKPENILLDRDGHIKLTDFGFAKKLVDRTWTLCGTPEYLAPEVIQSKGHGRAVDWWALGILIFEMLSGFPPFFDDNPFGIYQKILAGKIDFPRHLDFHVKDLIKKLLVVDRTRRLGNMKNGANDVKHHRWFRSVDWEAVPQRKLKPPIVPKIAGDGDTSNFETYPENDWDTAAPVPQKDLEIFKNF
# [9] = biological target: T5, cAMP-dependent protein kinase catalytic subunit PRKX (Homo sapiens); settings: at 1 µM
# [10] = biological target: Rho-associated protein kinase 1 (Homo sapiens) (UniProt Q13464); settings: at 0.1 µM
# [11] = biological target: Rho-associated protein kinase 1 (Homo sapiens) (UniProt Q13464); settings: at 1 µM
# [12] = biological target: Rho-associated protein kinase 2 (Homo sapiens) (UniProt O75116); settings: at 0.1 µM
# [13] = biological target: Rho-associated protein kinase 2 (Homo sapiens) (UniProt O75116); settings: at 1 µM
# [14] = biological target: Ribosomal protein S6 kinase alpha-1 (Homo sapiens) (UniProt Q15418); settings: at 0.1 µM
# [15] = biological target: Ribosomal protein S6 kinase alpha-1 (Homo sapiens) (UniProt Q15418); settings: at 1 µM
# [16] = biological target: Ribosomal protein S6 kinase alpha-3 (Homo sapiens) (UniProt P51812); settings: at 0.1 µM
# [17] = biological target: Ribosomal protein S6 kinase alpha-3 (Homo sapiens) (UniProt P51812); settings: at 1 µM
# [18] = biological target: Ribosomal protein S6 kinase alpha-2 (Homo sapiens) (UniProt Q15349); settings: at 0.1 µM
# [19] = biological target: Ribosomal protein S6 kinase alpha-2 (Homo sapiens) (UniProt Q15349); settings: at 1 µM
# [20] = biological target: Ribosomal protein S6 kinase alpha-6 (Homo sapiens) (UniProt Q9UK32); settings: at 0.1 µM;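 also: reported value is the mean inhibition of RSK4, from the GSK PKIS kinase inhibitor screen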
# Sequence of Ribosomal protein S6 kinase alpha-6 (Homo sapiens) (Q9UK32 whole entry): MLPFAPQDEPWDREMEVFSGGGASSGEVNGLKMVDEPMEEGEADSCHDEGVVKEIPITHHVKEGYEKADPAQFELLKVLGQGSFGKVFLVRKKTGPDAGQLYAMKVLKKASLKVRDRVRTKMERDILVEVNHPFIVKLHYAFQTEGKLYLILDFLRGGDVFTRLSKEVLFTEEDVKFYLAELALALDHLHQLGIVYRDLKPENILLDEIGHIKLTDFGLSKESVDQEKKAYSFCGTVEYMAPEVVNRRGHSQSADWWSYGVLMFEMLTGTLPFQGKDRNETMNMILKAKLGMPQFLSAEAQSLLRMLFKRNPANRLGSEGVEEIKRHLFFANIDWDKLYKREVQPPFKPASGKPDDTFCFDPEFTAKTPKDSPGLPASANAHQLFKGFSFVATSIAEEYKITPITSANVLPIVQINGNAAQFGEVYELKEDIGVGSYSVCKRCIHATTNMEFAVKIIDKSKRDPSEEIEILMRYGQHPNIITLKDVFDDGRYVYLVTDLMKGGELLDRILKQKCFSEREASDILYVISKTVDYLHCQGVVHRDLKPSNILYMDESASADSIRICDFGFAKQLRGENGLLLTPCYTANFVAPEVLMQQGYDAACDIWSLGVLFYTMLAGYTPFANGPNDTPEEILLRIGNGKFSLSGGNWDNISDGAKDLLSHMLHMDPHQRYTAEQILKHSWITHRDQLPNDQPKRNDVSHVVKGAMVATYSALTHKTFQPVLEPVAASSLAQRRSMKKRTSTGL
# Sequence of Ribosomal protein S6 kinase alpha-3 (Homo sapiens) (P51812 whole entry): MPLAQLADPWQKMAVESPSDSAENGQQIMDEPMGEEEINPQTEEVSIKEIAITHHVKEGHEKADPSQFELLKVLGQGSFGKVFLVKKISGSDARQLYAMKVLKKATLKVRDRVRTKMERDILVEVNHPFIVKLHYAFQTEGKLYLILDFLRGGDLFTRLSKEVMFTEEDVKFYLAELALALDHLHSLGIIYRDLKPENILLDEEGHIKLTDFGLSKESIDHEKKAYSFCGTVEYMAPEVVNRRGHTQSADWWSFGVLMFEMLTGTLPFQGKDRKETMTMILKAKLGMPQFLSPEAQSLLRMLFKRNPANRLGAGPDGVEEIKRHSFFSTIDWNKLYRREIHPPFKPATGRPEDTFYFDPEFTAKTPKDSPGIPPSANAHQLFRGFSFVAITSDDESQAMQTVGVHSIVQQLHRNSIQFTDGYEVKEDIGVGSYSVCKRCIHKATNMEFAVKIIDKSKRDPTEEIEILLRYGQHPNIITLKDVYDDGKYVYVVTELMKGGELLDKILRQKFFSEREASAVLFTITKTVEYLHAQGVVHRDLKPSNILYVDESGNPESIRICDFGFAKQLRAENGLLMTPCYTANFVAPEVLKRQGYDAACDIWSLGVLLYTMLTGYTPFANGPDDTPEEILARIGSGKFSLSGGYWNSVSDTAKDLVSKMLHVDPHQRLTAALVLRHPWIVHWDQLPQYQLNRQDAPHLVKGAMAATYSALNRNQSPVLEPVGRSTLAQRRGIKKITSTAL
# Sequence of Rho-associated protein kinase 2 (Homo sapiens) (O75116 whole entry, looked up): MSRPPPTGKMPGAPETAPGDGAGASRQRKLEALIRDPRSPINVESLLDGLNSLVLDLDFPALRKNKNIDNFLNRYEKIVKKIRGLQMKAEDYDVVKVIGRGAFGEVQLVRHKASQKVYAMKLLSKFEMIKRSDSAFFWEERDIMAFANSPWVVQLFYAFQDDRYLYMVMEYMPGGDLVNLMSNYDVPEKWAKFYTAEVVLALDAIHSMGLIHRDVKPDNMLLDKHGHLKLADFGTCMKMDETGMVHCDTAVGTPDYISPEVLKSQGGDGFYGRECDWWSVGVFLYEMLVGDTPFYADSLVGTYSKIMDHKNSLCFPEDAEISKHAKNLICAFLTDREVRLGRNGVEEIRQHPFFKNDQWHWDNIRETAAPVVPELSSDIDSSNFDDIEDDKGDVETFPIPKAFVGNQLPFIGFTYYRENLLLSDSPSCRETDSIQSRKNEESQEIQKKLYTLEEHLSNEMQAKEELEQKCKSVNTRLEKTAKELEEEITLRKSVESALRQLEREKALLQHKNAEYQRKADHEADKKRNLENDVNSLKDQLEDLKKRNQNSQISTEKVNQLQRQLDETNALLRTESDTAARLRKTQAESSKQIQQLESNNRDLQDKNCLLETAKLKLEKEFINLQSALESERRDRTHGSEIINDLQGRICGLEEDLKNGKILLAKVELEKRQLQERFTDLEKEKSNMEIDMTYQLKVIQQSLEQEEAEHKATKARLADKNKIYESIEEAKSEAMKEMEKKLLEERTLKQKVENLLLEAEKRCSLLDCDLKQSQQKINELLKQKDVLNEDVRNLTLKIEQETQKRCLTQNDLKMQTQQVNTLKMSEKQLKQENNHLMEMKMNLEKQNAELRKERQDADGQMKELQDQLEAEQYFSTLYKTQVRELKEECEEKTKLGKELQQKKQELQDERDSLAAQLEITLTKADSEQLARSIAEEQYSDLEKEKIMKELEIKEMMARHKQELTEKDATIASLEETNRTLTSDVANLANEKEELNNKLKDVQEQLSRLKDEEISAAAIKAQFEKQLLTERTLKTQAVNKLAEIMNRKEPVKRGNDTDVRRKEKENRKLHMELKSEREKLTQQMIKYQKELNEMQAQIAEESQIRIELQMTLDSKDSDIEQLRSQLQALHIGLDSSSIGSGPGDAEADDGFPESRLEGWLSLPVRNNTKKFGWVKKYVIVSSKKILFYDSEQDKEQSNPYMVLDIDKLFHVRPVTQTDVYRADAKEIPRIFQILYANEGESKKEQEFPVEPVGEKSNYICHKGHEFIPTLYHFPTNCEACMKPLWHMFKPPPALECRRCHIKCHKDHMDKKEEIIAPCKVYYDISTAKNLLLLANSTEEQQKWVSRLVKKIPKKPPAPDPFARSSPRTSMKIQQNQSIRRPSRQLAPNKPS
# Sequence of Ribosomal protein S6 kinase alpha-1 (Homo sapiens) (Q15418 whole entry): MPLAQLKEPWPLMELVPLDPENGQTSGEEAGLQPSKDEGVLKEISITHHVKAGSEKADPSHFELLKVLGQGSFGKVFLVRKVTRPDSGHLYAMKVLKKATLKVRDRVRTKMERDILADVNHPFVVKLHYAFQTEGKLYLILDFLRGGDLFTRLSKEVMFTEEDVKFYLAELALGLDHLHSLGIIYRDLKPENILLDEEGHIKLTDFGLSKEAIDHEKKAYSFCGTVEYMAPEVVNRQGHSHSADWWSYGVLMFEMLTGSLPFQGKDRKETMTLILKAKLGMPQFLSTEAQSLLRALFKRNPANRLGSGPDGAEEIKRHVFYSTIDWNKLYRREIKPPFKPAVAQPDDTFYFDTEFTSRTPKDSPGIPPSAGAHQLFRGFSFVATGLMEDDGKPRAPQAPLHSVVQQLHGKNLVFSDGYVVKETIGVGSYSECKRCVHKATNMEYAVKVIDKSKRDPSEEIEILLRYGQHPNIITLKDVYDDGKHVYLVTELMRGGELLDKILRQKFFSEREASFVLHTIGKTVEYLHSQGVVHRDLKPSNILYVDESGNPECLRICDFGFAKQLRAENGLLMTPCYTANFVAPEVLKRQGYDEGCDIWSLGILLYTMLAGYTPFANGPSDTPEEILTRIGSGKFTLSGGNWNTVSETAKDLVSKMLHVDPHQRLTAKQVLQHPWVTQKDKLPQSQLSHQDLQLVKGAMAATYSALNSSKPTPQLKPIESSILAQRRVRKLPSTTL
# Sequence of Rho-associated protein kinase 1 (Homo sapiens) (Q13464 2-1354 limits assumed): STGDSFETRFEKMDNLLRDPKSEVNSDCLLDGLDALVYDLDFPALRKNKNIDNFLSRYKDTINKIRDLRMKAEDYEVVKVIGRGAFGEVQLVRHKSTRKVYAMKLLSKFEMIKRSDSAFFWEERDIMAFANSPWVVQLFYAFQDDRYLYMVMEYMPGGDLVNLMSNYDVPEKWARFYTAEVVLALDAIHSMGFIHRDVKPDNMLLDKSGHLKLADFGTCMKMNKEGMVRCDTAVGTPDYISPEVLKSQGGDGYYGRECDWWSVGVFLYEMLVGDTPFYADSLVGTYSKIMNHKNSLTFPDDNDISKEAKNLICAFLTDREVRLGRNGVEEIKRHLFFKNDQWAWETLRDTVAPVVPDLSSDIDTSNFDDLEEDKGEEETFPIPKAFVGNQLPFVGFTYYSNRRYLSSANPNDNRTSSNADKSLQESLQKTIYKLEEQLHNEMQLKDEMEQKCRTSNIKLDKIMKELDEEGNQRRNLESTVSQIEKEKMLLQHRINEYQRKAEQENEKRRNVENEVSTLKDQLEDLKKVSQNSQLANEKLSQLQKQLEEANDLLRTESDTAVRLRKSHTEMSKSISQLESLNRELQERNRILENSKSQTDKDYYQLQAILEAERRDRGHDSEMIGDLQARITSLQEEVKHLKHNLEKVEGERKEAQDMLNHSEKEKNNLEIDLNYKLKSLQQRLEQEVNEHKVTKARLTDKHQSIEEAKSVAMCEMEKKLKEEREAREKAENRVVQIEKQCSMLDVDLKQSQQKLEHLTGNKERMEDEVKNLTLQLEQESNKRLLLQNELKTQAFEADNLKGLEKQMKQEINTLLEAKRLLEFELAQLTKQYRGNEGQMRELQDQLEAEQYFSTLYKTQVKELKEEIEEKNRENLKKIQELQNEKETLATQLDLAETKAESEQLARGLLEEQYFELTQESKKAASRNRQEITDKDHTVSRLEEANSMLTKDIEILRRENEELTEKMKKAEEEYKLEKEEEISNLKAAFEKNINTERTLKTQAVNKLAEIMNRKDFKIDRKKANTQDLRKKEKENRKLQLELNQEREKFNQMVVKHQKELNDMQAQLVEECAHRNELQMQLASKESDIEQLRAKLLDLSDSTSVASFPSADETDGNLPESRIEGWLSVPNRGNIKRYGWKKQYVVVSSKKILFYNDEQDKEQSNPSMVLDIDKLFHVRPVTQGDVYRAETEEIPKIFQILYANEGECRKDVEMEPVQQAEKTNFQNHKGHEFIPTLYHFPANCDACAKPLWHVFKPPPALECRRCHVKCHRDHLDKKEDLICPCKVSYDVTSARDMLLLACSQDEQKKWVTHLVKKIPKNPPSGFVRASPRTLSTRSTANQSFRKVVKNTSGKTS
SMILES,inhibition [1] [%],inhibition [2] [%],inhibition [3] [%],inhibition [4] [%],inhibition [5] [%],inhibition [6] [%],inhibition [7] [%],inhibition [8] [%],inhibition [9] [%],inhibition [10] [%],inhibition [11] [%],inhibition [12] [%],inhibition [13] [%],inhibition [14] [%],inhibition [15] [%],inhibition [16] [%],inhibition [17] [%],inhibition [18] [%],inhibition [19] [%],inhibition [20] [%]
c1ccc(-c2n[nH]cc2-c2ccnc(-c3ccc(OCCn4ccnc4)cc3)c2)nc1,64.3,7.07,47.7,0.59,4.08,1.04,2.63,2.32,7.66,4.13,5.6,5.64,7.73,0.66,4.31,0.64,3.85,1.32,1.36,0.75
COc1cccc(-n2ncc3c(N/N=C/c4ccc(C(=O)NCCN(C)C)cc4)ncnc32)c1,6.33,2.63,4.71,2.79,1.97,4.28,20.5,1.32,5.04,3.7,7.32,5.29,9.45,1.48,6.32,0.89,5.65,1.89,8.18,2.38
CCn1c(-c2nonc2N)nc2cncc(C(=O)NCCNC)c21,5.38,5.66,6.85,36.2,70,61.7,73.8,18.4,63.9,71.8,91.6,80.6,90.4,62.3,88.3,54.5,78.7,25.4,73.8,9.72
CC1=C(C(=O)Nc2ccc3[nH]ncc3c2)C(c2ccc(F)cc2)N=C(c2ccc(C(F)(F)F)nc2)N1 (stereo not given),2.33,3.1,2.8,7.52,42.2,4.96,31.1,3.93,23.6,31.3,73.2,35.7,75,0.61,4.49,-0.02,2.71,1.05,3.76,0.55
COc1ccccc1-c1cc(/C=C2\C(=O)Nc3ncc(Br)cc32)cc(Br)c1O,6.48,5.02,6.21,2.01,5.3,1.73,5.97,0.16,0.16,0.21,2.31,1.89,2.15,0.44,0.08,0.16,1.15,1.52,3.85,-0.23
COc1c(C(N)=O)cc(-c2ccc(Cl)cc2)cc1-c1ccc(S(N)(=O)=O)cc1,1.99,4.57,4.42,4.35,9.49,3.98,8.49,1.69,3.72,2.98,3.19,2.99,5.06,1.96,2.12,1.72,2.53,2.4,2.98,2.25
CN(C)CCNC(=O)Nc1ccc(N(C)c2ccnc(Nc3ccc(CS(C)(=O)=O)cc3)n2)cc1,6.51,4.97,5.75,3.82,4.38,1.71,3.5,0.73,0.09,3.43,19.8,5.05,24,2.03,2.41,0.87,2.03,2.14,4.06,1.56
COc1cc(Nc2ncc(-c3ccccc3)o2)cc(OC)c1,1.86,5.05,4.51,1.76,1.96,1.74,2.19,0.91,4.53,2.5,2.6,3.77,-3.98,1.54,1.99,1.01,2.61,1.71,3.57,0.85
NC(=O)c1ccc2c(-c3ccnc(NCCCO)n3)c(-c3ccc(F)cc3)nn2c1,32.7,7.38,28.4,3.77,5.16,1.84,3.89,1.77,1.05,1.85,1.92,3.55,5.31,3.69,1.7,0.96,1.23,2.66,3.1,2.24
NS(=O)(=O)c1ccc(N/N=C2\C(=O)Nc3ccc(C(=O)NCc4ccncc4)cc32)cc1,18.5,4.33,16.4,5,19.3,5.42,18.4,6.16,15.5,0.63,5.11,4.18,15.1,1.77,7.98,2.2,6.7,1.92,7.63,3.7
CS(=O)(=O)CCNCc1ccc(-c2ccc3ncnc(Nc4ccc(OCc5cccc(C(F)(F)F)c5)cc4)c3c2)o1,4.34,5.01,5.61,3.52,4.77,2.31,6.67,2.61,1.41,2.09,3.01,2.07,3.5,0.96,2.45,-0.35,3.53,1.21,2.69,0.05
Cc1ccc(-c2cc3c(NC(=O)C4CC4)ncnc3o2)cc1,6.17,5.27,7.32,3.82,5.54,1.95,4.28,1.05,0.33,1.09,2.27,2.81,1.43,2.52,4.28,1.27,2.17,2.35,2.3,0.9
CC(C)c1ccc(-c2cc(-c3c[nH]nc3-c3ccccn3)ccn2)cc1,10.9,1.32,5.01,2.03,2.34,-0.11,2.04,-0.13,-0.45,0.38,1.96,0.45,1.63,-0.37,1.19,-0.1,0.24,1.17,1.83,0.05
